The values that follow come from PubChem BioAssay.

Assay [1] has as its target Albumin (Bos taurus) (UniProt P02769). Put plainly: compounds binding labelled BSA control protein – biochemical, small-molecule microarray, Alexa647 label, 635/667 nm fluorescence, artefact control for SMM control protein annotation, profiling panel (AID 1118).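 Also: score merges 667 nm emission intensity and signal-to-noise per printed compound spot.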 Conditions: BSA-A647 binding, fluorescence 635 nm, higher = more signal.
The nature of assay [2]: probe aXIP binding to arrayed compounds – biochemical, NeuroSMM set, 635/667 nm fluorescence, primary screen (AID 1119).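 Also: probe is the protein aXip251-270 applied at 1 µg/mL to compound-printed slides; binding of probe to printed compounds measured as 667 nm fluorescence plus signal to noise.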 As to conditions: small-molecule microarray, higher = more signal, called active from +8 up or from −8 down.
A short description of assay [3]: probe aNOTCH3 binding on compound microarray – biochemical, small-molecule microarray, 635/667 nm fluorescence, primary screen (AID 1120).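 Also: probe is a biotin-tagged antibody raised against NOTCH3 rather than NOTCH3 protein; score merges spot fluorescence near 667 nm with spot signal to noise.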 As to conditions: higher = more signal.
A short description of assay [4]: probe aNOTCH2 binding on compound microarray – biochemical, small-molecule microarray, 635/667 nm fluorescence, primary screen (AID 1121).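 Also: score merges feature fluorescence read at 667 nm with its signal to noise.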 As to conditions: higher = more signal.
Assay [5] addresses Carbonic anhydrase 2 (Homo sapiens) (UniProt P00918). Put plainly: compounds binding carbonic anhydrase 2 – biochemical, small-molecule microarray, Alexa647-labelled CAII, profiling panel (AID 1122). As to conditions: CAII-A647 binding fluorescence, higher = more signal.
The nature of assay [6]: COS7 lysate on small-molecule microarray, probe aHis, 635 nm (AID 1123).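 Also: z-score combines 667nm fluorescence intensity with signal-to-noise per printed compound spot.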 As to conditions: COS7 cell lysate, fluorescence, higher = more signal.
Assay [7] is described as follows: probe aLAP1 signal on lysate-treated microarray – cell lysate, small-molecule microarray, COS7 lysate, primary screen (AID 1124).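 Also: lysate comes from COS7 cells expressing LAP1 and is applied at 0.3 µg/mL; score merges spot fluorescence near 667 nm with signal-to-noise over triplicate slides.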 Conditions: probe aLAP1, fluorescence, higher = more signal.
Assay [8] relates to Sam68 (KHDRBS1). Nature of the assay: compounds binding KHDRBS1 protein – biochemical, small-molecule microarray, 635 nm fluorescence, primary screen (AID 1125).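 Also: score merges 667 nm channel intensity with signal to noise over triplicate slides.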 As to conditions: higher = more signal.
Assay [9] concerns Chordin-like protein 2 (CHRDL2). Nature of the assay: compounds binding chordin-like 2 – biochemical, small-molecule microarray, 635 nm fluorescence, primary screen (AID 1126).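 Also: printed compound slides probed with Chrdl2 protein at 4 µg/mL for 1 h at 4 C; score merges 667 nm emission intensity with signal to noise over three replicate slides.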 Conditions: fluorescence 635 nm, higher = more signal.
For assay [10], the target named is Concanavalin-A (Canavalia ensiformis) (UniProt P02866). Put plainly: compounds binding concanavalin A lectin – biochemical, small-molecule microarray, Alexa647 label, 635 nm, artefact control for SMM control protein annotation, primary screen (AID 1127).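 Also: z combines 667 nm emission intensity with signal-to-noise across three replicate slides.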 As to conditions: ConA-A647 binding fluorescence, higher = more signal.
Concanavalin-A (Canavalia ensiformis), sequence (P02866 whole entry, looked up): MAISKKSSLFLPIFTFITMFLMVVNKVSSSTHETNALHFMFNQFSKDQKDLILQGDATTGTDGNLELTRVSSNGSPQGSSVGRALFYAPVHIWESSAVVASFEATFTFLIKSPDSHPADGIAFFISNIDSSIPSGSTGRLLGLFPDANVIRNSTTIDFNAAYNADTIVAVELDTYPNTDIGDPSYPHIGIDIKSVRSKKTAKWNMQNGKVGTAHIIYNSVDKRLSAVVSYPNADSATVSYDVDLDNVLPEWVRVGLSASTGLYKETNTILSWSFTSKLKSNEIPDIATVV
Assay [11] is described as follows: compounds binding Alexa647 anti-His antibody – biochemical, small-molecule microarray, 635 nm fluorescence, artefact control for SMM control protein annotation, primary screen (AID 1128).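 Also: score merges feature fluorescence with signal-to-noise for each printed compound spot.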 Conditions: higher = more signal.
For assay [12], the system named is Human papillomavirus type 1a E7 protein (residues 1-88). Put plainly: HPV1a E7 small-molecule binders, primary screen, biochemical, small-molecule microarray, residues 1-88, 635 nm (AID 1129). As to conditions: small-molecule microarray binding, fluorescence 635 nm; higher = more signal.
The target in assay [13] is Focal adhesion kinase 1 (Homo sapiens) (UniProt Q05397). Put plainly: PTK2 protein binding on printed compound slides – biochemical, small-molecule microarray, 635/667 nm fluorescence, BSA, DTT, primary screen (AID 1130).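 Also: composite of spot emission at 667 nm and signal to noise over triplicate slides.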 Conditions: 635 nm fluorescence, higher = more signal.
Focal adhesion kinase 1 (Homo sapiens), sequence (Q05397 whole entry, looked up): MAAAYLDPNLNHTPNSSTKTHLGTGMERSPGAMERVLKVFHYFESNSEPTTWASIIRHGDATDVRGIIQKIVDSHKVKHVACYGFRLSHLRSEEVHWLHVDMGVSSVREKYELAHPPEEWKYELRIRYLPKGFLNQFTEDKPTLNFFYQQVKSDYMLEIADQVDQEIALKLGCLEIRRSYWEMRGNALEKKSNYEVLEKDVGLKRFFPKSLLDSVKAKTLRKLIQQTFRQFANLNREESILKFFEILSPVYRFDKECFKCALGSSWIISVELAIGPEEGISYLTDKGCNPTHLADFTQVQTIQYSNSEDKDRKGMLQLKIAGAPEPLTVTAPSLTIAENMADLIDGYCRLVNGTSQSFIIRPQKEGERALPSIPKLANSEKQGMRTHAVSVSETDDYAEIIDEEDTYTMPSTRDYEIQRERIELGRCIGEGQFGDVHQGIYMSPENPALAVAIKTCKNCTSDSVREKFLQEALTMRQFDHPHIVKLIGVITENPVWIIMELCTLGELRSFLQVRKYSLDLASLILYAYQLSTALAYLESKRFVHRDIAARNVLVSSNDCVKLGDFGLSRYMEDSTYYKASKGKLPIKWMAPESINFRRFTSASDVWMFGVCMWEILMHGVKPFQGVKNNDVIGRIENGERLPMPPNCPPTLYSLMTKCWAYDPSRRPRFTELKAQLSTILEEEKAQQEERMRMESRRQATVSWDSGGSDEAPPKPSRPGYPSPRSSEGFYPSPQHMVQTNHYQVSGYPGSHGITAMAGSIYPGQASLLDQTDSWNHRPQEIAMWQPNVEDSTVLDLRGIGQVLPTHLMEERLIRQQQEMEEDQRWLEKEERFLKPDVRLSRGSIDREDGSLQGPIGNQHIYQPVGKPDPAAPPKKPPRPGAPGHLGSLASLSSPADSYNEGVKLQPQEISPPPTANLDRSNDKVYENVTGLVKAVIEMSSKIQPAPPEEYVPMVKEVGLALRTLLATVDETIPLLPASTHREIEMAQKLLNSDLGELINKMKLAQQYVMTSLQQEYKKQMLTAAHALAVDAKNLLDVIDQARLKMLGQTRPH
Assay [14] concerns Fibrinogen (Alexa647-labelled). Put plainly: Alexa647-fibrinogen binding to printed small molecules – biochemical, small-molecule microarray, 635/667 nm fluorescence, artefact control for SMM control-protein annotation, profiling panel (AID 1131).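 Also: z-score merges 667 nm fluorescence with per-spot signal-to-noise over triplicate slides.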 As to conditions: fibrinogen-A647 binding fluorescence, higher = more signal.
The target in assay [15] is Follistatin (Homo sapiens) (UniProt P19883). Put plainly: FST protein binding to printed compounds – biochemical, small-molecule microarray, 635/667 nm fluorescence, primary screen (AID 1132). Conditions: 635 nm fluorescence, higher = more signal.
Follistatin (Homo sapiens), sequence (P19883 whole entry, looked up): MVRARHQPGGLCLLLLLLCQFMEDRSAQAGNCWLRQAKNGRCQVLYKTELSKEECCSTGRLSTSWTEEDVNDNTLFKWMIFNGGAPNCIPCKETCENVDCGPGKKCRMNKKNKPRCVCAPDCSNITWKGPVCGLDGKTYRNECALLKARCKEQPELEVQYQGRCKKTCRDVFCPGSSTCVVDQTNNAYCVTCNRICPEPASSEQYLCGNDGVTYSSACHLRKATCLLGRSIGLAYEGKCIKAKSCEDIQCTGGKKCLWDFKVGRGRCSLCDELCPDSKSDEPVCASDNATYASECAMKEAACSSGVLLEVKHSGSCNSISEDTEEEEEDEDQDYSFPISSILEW
Assay [16] addresses Fibroblast growth factor 2 (Homo sapiens) (UniProt P09038). Nature of the assay: basic fibroblast growth factor binding to printed compounds – biochemical, small-molecule microarray, 635/667 nm fluorescence, primary screen (AID 1133). Conditions: FGF2, fluorescence 635/667, higher = more signal.
Assay [17] in a line: JC-1 mitochondrial potential readout, lung cancer cells – cell-based, A549, JC-1 fluorescence, basal, 24 h, 100 nL, profiling panel (AID 1138).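 Also: A549 lung adenocarcinoma cells under basal conditions with no added stimulus; test concentration not given here.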 Conditions: higher = more signal.
Assay [18] concerns Lefty1. Put plainly: Lefty1 protein binding to printed compounds – biochemical, small-molecule microarray, 635/667 nm fluorescence, primary screen (AID 1139). As to conditions: fluorescence 635/667, higher = more signal.
Assay [19] has as its system wheat germ agglutinin (Triticum aestivum), Alexa647-labelled. Nature of the assay: Alexa647-WGA lectin binding to printed small molecules – biochemical, small-molecule microarray, 635/667 nm fluorescence, artefact control for SMM control-protein annotation, profiling panel (AID 1140).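 Also: score merges 667 nm feature emission with signal to noise over triplicate slides.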 As to conditions: WGA-A647 binding, 635 nm fluorescence, higher = more signal.
The target in assay [20] is Luciferin 4-monooxygenase (Photinus pyralis) (UniProt P08659). Put plainly: inhibition of purified Photinus pyralis luciferase – biochemical, luminescence, purified enzyme, 2006 set, primary screen (AID 1141).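 Also: cell-free assay with purified firefly luciferase at 100 ng per well in PBS; test concentration not given here.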 Conditions: purified firefly luciferase, SteadyGlo luminescence, 30 min; higher = more signal, called active from +8 up or from −8 down.
Luciferin 4-monooxygenase (Photinus pyralis), sequence (P08659 whole entry, looked up): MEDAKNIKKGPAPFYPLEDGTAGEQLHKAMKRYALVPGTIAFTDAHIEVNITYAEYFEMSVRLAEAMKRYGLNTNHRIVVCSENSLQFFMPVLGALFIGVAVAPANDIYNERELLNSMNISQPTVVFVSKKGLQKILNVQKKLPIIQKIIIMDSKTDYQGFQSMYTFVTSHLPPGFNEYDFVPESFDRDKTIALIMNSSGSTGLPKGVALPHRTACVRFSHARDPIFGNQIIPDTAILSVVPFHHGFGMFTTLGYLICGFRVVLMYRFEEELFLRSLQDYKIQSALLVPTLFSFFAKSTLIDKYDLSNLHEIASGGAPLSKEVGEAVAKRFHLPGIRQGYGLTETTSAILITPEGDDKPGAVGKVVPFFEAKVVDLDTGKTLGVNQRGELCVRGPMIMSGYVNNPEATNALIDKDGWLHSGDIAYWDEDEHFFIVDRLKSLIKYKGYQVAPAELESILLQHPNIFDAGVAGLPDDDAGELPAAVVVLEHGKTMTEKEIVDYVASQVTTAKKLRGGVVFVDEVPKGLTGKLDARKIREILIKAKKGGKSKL

Molecules are shown by their SMILES. Active and inactive are the calls of the source.

Albumin (Bos taurus), sequence (P02769 whole entry, looked up): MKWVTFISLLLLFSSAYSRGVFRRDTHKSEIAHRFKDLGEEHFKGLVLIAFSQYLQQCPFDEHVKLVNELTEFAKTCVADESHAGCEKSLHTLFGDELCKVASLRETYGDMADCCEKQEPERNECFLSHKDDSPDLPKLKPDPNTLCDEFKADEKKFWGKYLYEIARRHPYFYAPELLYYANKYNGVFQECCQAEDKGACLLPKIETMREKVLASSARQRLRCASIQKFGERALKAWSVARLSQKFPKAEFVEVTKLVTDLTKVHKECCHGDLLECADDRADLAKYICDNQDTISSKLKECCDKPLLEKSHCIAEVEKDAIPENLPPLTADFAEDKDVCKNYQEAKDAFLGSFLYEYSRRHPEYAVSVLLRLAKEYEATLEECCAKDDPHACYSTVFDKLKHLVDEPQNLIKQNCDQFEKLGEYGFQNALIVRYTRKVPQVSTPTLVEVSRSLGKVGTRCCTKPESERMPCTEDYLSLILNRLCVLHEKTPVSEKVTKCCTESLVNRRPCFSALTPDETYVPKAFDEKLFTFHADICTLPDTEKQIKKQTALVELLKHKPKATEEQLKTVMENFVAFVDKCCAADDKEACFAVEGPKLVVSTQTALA
Fibroblast growth factor 2 (Homo sapiens), sequence (P09038 whole entry, looked up): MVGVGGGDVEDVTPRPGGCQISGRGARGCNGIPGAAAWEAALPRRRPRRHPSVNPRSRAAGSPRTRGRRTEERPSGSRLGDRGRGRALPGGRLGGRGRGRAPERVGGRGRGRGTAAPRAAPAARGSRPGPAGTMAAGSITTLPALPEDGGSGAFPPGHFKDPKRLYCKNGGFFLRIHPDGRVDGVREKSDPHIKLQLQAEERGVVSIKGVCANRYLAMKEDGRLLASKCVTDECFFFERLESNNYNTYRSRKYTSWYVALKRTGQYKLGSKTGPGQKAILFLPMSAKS

With `CCN1C(=O)[C@H]2[C@H]3[C@H](O)[C@H](O)CC(=NO[C@@H]4O[C@H](COC(C)=O)[C@@H](OC(C)=O)[C@H](OC(C)=O)[C@H]4OC(C)=O)[C@@H]3CC[C@H]2C1=O`, the composite z-score in assay [1] is 0.646; in assay [3], 0.0479; in assay [4], -0.044; in assay [5] it was -0.0179; in assay [6], 0.415; in assay [7], 0.781. The composite z-score in [8] is 1.22; in assay [9] it was 0.58; in assay [10], -0.441; in [11] it was -0.36; in assay [12] it was 0.839; in [13], 0.211. Moreover, the composite z-score in assay [14] was 0.744; in assay [15], 0.898; in assay [16], 0.747; in assay [18] it was 1.6; in assay [19], 0.696. Moreover, in assay [2], the composite Z-score is 0.581 (inactive). In addition, the z-score was -0.282 in assay [17] and 1.15 (inactive) in assay [20].

For `CCN1C(=O)[C@H]2[C@H]3[C@H](O)[C@H](O)CC(=NOC(C)CN4CCCc5nc(C)c(C)cc54)[C@@H]3CC[C@H]2C1=O` (stereo not given in full), the composite z-score in [1] is -0.558; in assay [3] it was 0.148; in [4], 0.0137; in assay [5], 0.014; in assay [6] it was -0.0995; in [7], 0.284. For the same compound, the composite z-score in assay [8] was 1.05; in assay [9], 0.893; in [10], -0.471; in assay [11], -0.245; in assay [12], 0.509; in [13] it was 0.335. Further, the composite z-score is 0.116 in [14]; 0.703 in assay [15]; 0.462 in [16]; 0.737 in [18]; -0.393 in assay [19]. Further, the composite Z-score in assay [2] is 0.635 (inactive). Moreover, the z-score in assay [17] is 0.623; in assay [20] it was 0.126 (inactive).

Consider `COc1ccc(O[C@H]2C=C[C@@H](c3ccccc3)O[C@@H]2CON=C(C)CCN2CCCc3nc(C)c(C)cc32)cc1`, for which the composite z-score in assay [1] is 0.118; in [3], 0.0225; in assay [4], -0.048; in assay [5], 0.437; in assay [6] it was 0.896; in assay [7], 0.271. Moreover, the composite z-score worked out at 1.05 in assay [8]; 0.369 in [9]; 0.946 in assay [10]; 1.5 in [11]; 0.957 in [12]; 0.0143 in assay [13]. In addition, the composite z-score in [14] worked out at 0.328; in assay [15] it was 0.651; in [16] it was 0.529; in assay [18], 0.408; in assay [19] it was 0.584. In assay [2], the composite Z-score was 0.528 (inactive). Besides, the z-score in assay [17] was 1.16; in assay [20], 0.715 (inactive).

On to `C[C@@H]1CC[C@H]2C(=O)OC(CN3C(=O)c4ccccc4C3=O)CN2[C@H]1c1ccc(Br)cc1` (stereo not given in full), for which the composite z-score in assay [1] is 0.808; in [3], -0.0984; in assay [4], 0.178; in [5] it was 0.305; in [6] it was 0.787; in [7] it was 0.376. The composite z-score in [8] was determined as 0.438; in assay [9], 0.333; in assay [10], 0.781; in assay [11], 0.194; in assay [12], 0.731; in [13], 0.246. Further, the composite z-score in assay [14] is 0.377; in [15] it was -0.145; in assay [16] it was -0.204; in [18], 0.117; in assay [19], 0.681. Also, the composite Z-score in assay [2] is 0.372 (inactive). Further, the z-score in [17] was 0.0226; in assay [20], -0.796 (inactive).

Take `C=CC[C@@H]1C=CC(ON=C(C)C)[C@@H](CO)O1` (stereo not given in full): the composite z-score in assay [1] was -0.282; in [3], -0.0288; in [4] it was -0.19; in assay [5] it was -0.341; in [6], -0.301; in assay [7] it was -0.178. Besides, the composite z-score in assay [8] is -1.11; in assay [9], -0.213; in assay [10], -0.0875; in assay [11], 3.16; in [12] it was -0.901; in [13], 0.0886. Moreover, the composite z-score in assay [14] was -0.445; in [15], -0.356; in assay [16], -0.458; in assay [18] it was -0.0561; in assay [19] it was -0.0488. Also, the composite Z-score in assay [2] is 0.112 (inactive). Further, the z-score in assay [17] was 0.178; in [20], -0.0424 (inactive).

As to `COC(=O)[C@H](C)NC(=O)CCC1CC(OC(=O)NCc2cccc3ccccc23)CC2(CCCC(COC(=O)NCCOc3ccccc3)O2)O1` (stereo not given in full), the composite z-score is 0.445 in [1]; -0.0694 in assay [3]; -0.161 in [4]; 0.295 in [5]; 1.17 in assay [6]; 0.106 in assay [7]. Further, the composite z-score was 1.23 in assay [8]; -0.254 in assay [9]; 1.09 in assay [10]; 0.334 in assay [11]; 1.12 in assay [12]; 0.549 in assay [13]. Besides, the composite z-score is 0.793 in assay [14]; 0.145 in [15]; -0.142 in assay [16]; 0.318 in assay [18]; 0.502 in assay [19]. The composite Z-score in assay [2] was -0.0662 (inactive). For the same compound, the values for the z-score in [17] and in assay [20] were -0.333 and 1.32 (inactive), respectively.
